Reference: PubChem BioAssay (NCATS)
Values joined by “and” are separate entries in the source; they are usually repeats but may differ in a detail not shown here. Equal values may be shown once. Inconclusive results are not listed. A structure can be active in one record and inactive in another. Active and inactive are the calls of the source. Unless noted, calls come from the whole dose curve; as a rule, active = well fitted curve in either direction with a large enough effect (not every such curve was filed as active); inconclusive = small, poorly fitted or top-dose-only effect, or another doubt; inactive = flat fitted curve, though single readings scatter.

Columns and labels:
[1] = AP1 Signaling Pathway (AID 357); conditions: ME-180 AP-1-bla reporter, EGF-induced, beta-lactamase ratio, 5 h; at 17.2 µM (top of the series);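 note: ME-180 reporter cells stimulated with EGF at its EC50 level; % is set by controls: 0 for no effect and ±100 for the full control effect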
In short: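 A ratiometric CCF4 readout (405 nm excitation; 460 and 530 nm emission) quantified AP-1-driven beta-lactamase in ME-180 cells after 5 h with compound and EC50 EGF; AC50 values were derived for activators and inhibitors.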

[2] = Cell Viability - BJ (AID 421; calls by dose curve;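 note: potency is the fitted concentration of half-maximal effect; cells exposed to compound for 40 hours at 37 °C before readout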); conditions: BJ fibroblast viability, qHTS
In short: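 Quantitative HTS: ATP depletion in BJ cells after 40 hr compound exposure in complete culture medium, detected with CellTiter-Glo; AC50 from standard Hill fits.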

[3] = Cell Viability - Hek293 (AID 427;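 active = compounds whose dose-response curve shows a full or clear partial loss of cell viability, called from curve shape rather than a numeric limit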;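 note: potency is the fitted concentration of half-maximal effect; cells exposed to compound for 40 hours at 37 °C before reading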); conditions: qHTS
In short: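 AC50 values derive from Hill-modelled concentration-response of ATP-based luminescence, normalized between DMSO-only and 100 uM tamoxifen controls. Cells were exposed in complete culture medium for 40 hr at 37 °C before detection.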

[4] = Cell Viability - HepG2 (AID 433; calls by dose curve;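 note: potency is the fitted concentration of half-maximal effect; potency for ATP loss meaning cytotoxicity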); conditions: qHTS
In short: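 Cytotoxicity read as ATP loss (CellTiter-Glo luminescence) after 40 hr compound exposure of HepG2, 1500 cells/well, 37 °C. AC50 by Hill equation; 0% set by DMSO, 100% inhibition by 100 uM tamoxifen.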

[5] = NFAT Signaling Pathway (AID 444); conditions: Jurkat NFAT-bla M1, carbachol, beta-lactamase ratio, 5 h;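 note: carbachol stimulus at about its EC50 of 1 µM final; % is set by controls: 0 for no effect and ±100 for the full control effect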
In short: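 Jurkat cells with NFAT-driven β-lactamase reporter and co-expressed M1 receptor, stimulated with carbachol (final 1 uM, ~EC50), compound titration, 5 h at 37 °C. CCF4 loaded 1 h at RT; 460/530 nm ratio gave %activity and AC50.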

[6] = biological target: Glucocorticoid receptor (Homo sapiens) (UniProt P04150); assay: GR-GFP Redistribution (AID 450;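 active = compounds whose dose series gives a full or clear partial fitted curve of increased nuclear translocation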; note: potency is the fitted concentration of half-maximal effect); conditions: U2OS GR-GFP nuclear translocation, laser cytometry, 2 h
[7] = biological target: Glucocorticoid receptor (Homo sapiens) (UniProt P04150); assay: GR-EFC Redistribution (AID 451; calls by dose curve; note: potency is the fitted concentration of half-maximal effect); conditions: CHO-K1 GR-EFC translocation, beta-gal luminescence, 2 h
In short: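 CHO-K1 cells expressing nuclear EA and GR-ED fragments of b-gal; compounds titrated up to 46 uM final, 2 h at 37 C. GR nuclear translocation read as complemented b-gal luminescence after 1 h RT detection.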

[8] = biological target: Mitogen-activated protein kinase 10 (Mus musculus) (UniProt Q61831); assay: JNK3 AlphaScreen Assay (AID 530); conditions: JNK3 lysate, c-Jun phosphorylation; series mostly up to 57.1 µM;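 note: kinase came from lysate of stimulated human HepG2 cells; signal reports phosphorylation of biotinylated GST-cJun 1-79 at Ser73 with 10 µM ATP; % is set by controls: 0 for no effect and ±100 for the full control effect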
In short: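 qHTS format: compounds tested as titrations against IL-1beta/TNF-alpha-activated HepG2 lysate JNK3 with biotin-GST-cJun substrate and 10 uM ATP at room temperature. Loss of anti-phospho-cJun AlphaScreen signal indicates inhibition.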

[9] = Cell Viability - NIH 3T3 (AID 541; active = well fitted curve in the direction sought with a large enough effect; an effect the other way counts as inactive or inconclusive; note: potency is the fitted concentration of half-maximal effect; nearly all actives have a fitted effect of over 25% in size); conditions: NIH 3T3 cell viability, qHTS; activity change, negative = cytotoxicity: at 92.2 µM (top of the series)
In short: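 NIH 3T3 mouse embryo fibroblasts (1000 cells/well) were plated in complete medium and treated with compound for 40 hr at 37 °C. Viability was read as intracellular ATP by CellTiter-Glo luminescence; AC50 values came from Hill-equation fits of concentration-response data.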

[10] = Cell Viability - SH-SY5Y (AID 544; active = well fitted curve in the direction sought with a large enough effect; an effect the other way counts as inactive or inconclusive; note: potency is the fitted concentration of half-maximal effect; nearly all actives have a fitted effect of over 55% in size); conditions: SH-SY5Y neuroblastoma cell viability; series mostly up to 92.2 µM
In short: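 Human neuroblastoma SH-SY5Y cells (1500/well) in complete medium were exposed to compounds for 40 hr at 37 °C; intracellular ATP was then quantified by CellTiter-Glo luminescence after 20 min at room temperature. AC50 came from Hill-equation concentration-response fits.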

[11] = Cell Viability - Renal Proximal Tubule (AID 545; active = well fitted curve in the direction sought with a large enough effect; an effect the other way counts as inactive or inconclusive; note: nearly all actives have a fitted effect of over 40% in size; note: potency is the fitted concentration of half-maximal effect;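 for activity change, negative = cytotoxicity: 0% = DMSO only and -100% = 100 µM tamoxifen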); conditions: renal proximal tubule cells viability, primary cells of rat origin; series mostly up to 91.7 µM
In short: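 Viability taken as intracellular ATP (CellTiter-Glo luminescence) after 40 hr, 37 °C compound treatment of primary proximal tubule cells from rat kidney, 1000 cells/well; Hill-equation fits of qHTS concentration-response data gave AC50.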

[12] = Cell Viability - Mesenchymal (AID 546; active = well fitted curve in the direction sought with a large enough effect; an effect the other way counts as inactive or inconclusive;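 note: cells exposed to compound for 40 hours before reading; 0% = DMSO only and -100% = 100 µM tamoxifen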); conditions: mesenchymal cells viability, qHTS; series mostly up to 91.7 µM
In short: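 Human kidney mesenchymal cells from normal renal glomeruli, 1000 cells/well, rested 5 hr at 37 °C, then treated 40 hr at 37 °C in complete medium. Cellular ATP read by CellTiter-Glo luminescence; AC50 from Hill-equation fits.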

[13] = biological target: 3',5'-cyclic-AMP phosphodiesterase 4B (Homo sapiens) (UniProt Q07343); assay: qHTS Assay for Inhibitors of PDE-IV (AID 607; active = well fitted activation curve with a large enough effect in the main read-out, with a control signal flat, not every such curve was filed as active; note: % of control where 0% means no effect); conditions: HEK293 ACTOne CNG channel cells, membrane potential fluorescence; series mostly up to 22.9 µM
In short: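 Live HEK293 cells with a modified cyclic nucleotide-gated (CNG) channel report intracellular cAMP via membrane-potential dye fluorescence (ex 535/em 590 nm). Endogenous PDE-IV was targeted. Compounds were tested at up to 22.9 uM final; RO 20-1724 100 uM served as control.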

[14] = biological target: Cytochrome P450 1A2 (Homo sapiens) (UniProt P05177); assay: p450-cyp1a2 (AID 410; calls by dose curve; note: potency is the fitted concentration of half-maximal effect;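 for activity change, negative = inhibition: -100% = full effect of reference inhibitor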); conditions: recombinant CYP1A2, luciferin-ME demethylation, luminescence; series mostly up to 25.6 µM
In short: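 Human CYP1A2 (20nM) demethylated Luciferin-ME at its Km (100uM) in 100mM KPO4. After 10 min compound preincubation, NADPH regeneration ran the reaction 60 min at room temperature. Luciferin was read by luminescence, normalized to 57 uM furafylline.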

[15] = Stat Signaling Pathway (AID 446); conditions: ME-180 (cervical carcinoma) SIE beta-lactamase reporter, IL-6 stimulated, 5 h;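 note: ME-180 cervical cancer cells given 40 pM IL-6 alongside compound; SIE-controlled beta-lactamase reporter measured as 460/530 nm FRET emission ratio; % is set by controls: 0 for no effect and ±100 for the full control effect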
In short: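 IL-6/STAT signaling read in ME-180 cells via an SIE beta-lactamase reporter. Stimulus was 40 pM IL-6 (its AC50) for 5 hrs, so both activation and inhibition register.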

[16] = Cell Viability - Jurkat (AID 426;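 active = dose-dependent loss of cell ATP signal giving a full or clear fitted curve, ranked by lower potency value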; note: potency is the fitted concentration of half-maximal effect); conditions: qHTS
In short: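 Jurkat (clone E6-1, human T-cell leukemia) cells, 5000/well in complete medium, were exposed to compound for 40 hr at 37 °C. Viability was read as intracellular ATP by CellTiter-Glo luminescence; AC50 came from Hill fits of concentration-response data.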

[17] = Cell Viability - N2a (AID 540; active = well fitted curve in the direction sought with a large enough effect; an effect the other way counts as inactive or inconclusive;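 note: plate controls were DMSO alone for no effect and tamoxifen control for full effect; nearly all actives have a fitted effect of over 45% in size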); conditions: N2a mouse neuroblastoma cell viability; activity change, negative = cytotoxicity: at 92.2 µM (top of the series)
In short: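 Mouse neuroblastoma N2a cells (1500/well) were preincubated 5 hr at 37 °C, then exposed to compounds for 40 hr at 37 °C in complete medium. Viability was read as intracellular ATP by CellTiter-Glo luminescence; AC50 from Hill fits.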

[18] = Cell Viability - HUV-EC-C (AID 542; active = well fitted curve in the direction sought with a large enough effect; an effect the other way counts as inactive or inconclusive; note: % is set by controls: 0 for no effect and ±100 for the full control effect; nearly all actives have a fitted effect of over 35% in size); conditions: HUV-EC-C endothelial cell viability, qHTS; series mostly up to 92.2 µM
In short: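 HUV-EC-C normal human vascular endothelial cells, 1000 cells/well, pre-incubated 5 hr at 37 °C, then exposed to compounds for 40 hr at 37 °C in complete medium. Viability measured as intracellular ATP by CellTiter-Glo luminescence; AC50 from Hill fits.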

[19] = Cell Viability - H-4-II-E (AID 543; active = well fitted curve in the direction sought with a large enough effect; an effect the other way counts as inactive or inconclusive; note: % is set by controls: 0 for no effect and ±100 for the full control effect; nearly all actives have a fitted effect of over 35% in size); conditions: H-4-II-E rat hepatoma viability; series mostly up to 92.2 µM
In short: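 Rat hepatoma H-4-II-E cells (1500/well) were plated, incubated 5 hr at 37 °C, then exposed to compounds for 40 hr at 37 °C. Cellular ATP was read by CellTiter-Glo luminescence; AC50 came from Hill-equation fits of concentration-response data.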

Glucocorticoid receptor (Homo sapiens), sequence (P04150 whole entry, looked up, the tested form may be a part): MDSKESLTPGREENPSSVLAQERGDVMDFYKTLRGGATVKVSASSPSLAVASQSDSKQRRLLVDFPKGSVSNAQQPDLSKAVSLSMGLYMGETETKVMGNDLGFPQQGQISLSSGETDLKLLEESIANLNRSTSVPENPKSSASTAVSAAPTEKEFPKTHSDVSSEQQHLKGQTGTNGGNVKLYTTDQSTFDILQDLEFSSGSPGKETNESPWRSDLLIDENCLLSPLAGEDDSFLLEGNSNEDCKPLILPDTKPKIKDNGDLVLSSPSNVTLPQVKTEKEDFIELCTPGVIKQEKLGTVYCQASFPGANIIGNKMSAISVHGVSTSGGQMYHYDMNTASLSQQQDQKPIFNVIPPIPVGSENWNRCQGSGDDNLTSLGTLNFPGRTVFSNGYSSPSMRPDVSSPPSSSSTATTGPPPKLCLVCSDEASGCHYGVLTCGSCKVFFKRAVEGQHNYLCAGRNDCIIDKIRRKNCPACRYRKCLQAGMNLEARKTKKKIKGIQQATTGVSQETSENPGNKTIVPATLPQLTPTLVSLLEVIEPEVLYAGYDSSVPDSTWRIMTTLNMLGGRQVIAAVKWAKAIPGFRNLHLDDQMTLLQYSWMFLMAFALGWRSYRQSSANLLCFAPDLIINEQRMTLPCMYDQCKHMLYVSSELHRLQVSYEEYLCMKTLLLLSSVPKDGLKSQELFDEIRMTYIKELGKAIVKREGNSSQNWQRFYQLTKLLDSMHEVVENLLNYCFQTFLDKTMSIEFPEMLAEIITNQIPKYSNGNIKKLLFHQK
3',5'-cyclic-AMP phosphodiesterase 4B (Homo sapiens), sequence (Q07343 whole entry, looked up): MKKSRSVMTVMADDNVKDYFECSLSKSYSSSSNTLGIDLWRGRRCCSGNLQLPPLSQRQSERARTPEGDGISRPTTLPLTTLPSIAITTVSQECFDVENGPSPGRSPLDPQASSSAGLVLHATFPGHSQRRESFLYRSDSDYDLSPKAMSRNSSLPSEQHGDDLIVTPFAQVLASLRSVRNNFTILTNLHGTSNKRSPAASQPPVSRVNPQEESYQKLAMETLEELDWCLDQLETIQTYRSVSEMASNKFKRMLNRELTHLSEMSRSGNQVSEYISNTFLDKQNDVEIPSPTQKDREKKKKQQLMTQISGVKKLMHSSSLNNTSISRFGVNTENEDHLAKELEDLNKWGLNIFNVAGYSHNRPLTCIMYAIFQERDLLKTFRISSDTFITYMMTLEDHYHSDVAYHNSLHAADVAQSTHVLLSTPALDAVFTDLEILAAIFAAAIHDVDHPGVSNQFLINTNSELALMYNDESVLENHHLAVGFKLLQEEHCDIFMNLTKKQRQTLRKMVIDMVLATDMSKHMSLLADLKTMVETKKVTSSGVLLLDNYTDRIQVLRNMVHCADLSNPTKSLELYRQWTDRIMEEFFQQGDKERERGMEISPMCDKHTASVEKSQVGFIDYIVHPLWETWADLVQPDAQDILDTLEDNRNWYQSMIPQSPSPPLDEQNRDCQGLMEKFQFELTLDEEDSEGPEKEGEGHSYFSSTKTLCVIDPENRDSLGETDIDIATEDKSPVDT
Cytochrome P450 1A2 (Homo sapiens), sequence (P05177 whole entry, looked up): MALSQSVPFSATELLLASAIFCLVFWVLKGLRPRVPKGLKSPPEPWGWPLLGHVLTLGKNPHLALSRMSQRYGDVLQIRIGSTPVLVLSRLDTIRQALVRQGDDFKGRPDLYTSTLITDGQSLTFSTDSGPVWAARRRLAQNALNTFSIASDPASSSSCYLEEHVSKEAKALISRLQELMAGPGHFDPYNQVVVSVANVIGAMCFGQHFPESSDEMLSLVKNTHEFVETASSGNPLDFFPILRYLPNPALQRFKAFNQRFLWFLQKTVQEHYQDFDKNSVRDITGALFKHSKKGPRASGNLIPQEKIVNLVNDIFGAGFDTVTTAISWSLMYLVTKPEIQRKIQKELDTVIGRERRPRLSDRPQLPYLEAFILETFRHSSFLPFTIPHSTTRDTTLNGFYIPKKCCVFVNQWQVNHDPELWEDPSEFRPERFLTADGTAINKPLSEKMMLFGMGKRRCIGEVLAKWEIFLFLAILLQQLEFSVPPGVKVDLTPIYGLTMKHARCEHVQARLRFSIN

With `COC(=O)C1=C(C)NC(C)=C(C(=O)OC)C1c1ccccc1[N+](=O)[O-]` the activity change, negative = inhibition [1] was -27.7% (inactive), the Potency [2] was > 92 µM (inactive) and the Potency [3] was > 92 µM (inactive). For the same molecule, the Potency [4] was > 92 µM (inactive), the activity change, negative = inhibition ([5]; at 17.2 µM (top of the series)) was -7.96% (inactive) and the Potency [6] was > 46 µM (inactive) and > 20.6 µM (inactive). For the same molecule, the Potency [7] was > 46 µM (inactive) and > 20.6 µM (inactive), the Potency [8] was “inactive” and the Potency [9] was 2 µM (active). For the same molecule, the Potency [10] was 25.1 µM (active), the Potency [11] was 31.6 µM (active) and the outcome [12] was “inactive”. The outcome [13] was “inactive”.
With `Nc1ccc(S(=O)(=O)NC(=O)c2ccccc2)cc1` the activity change, negative = inhibition [1] was 13.8% (inactive) and 7.16% (inactive), the Potency [14] was “inactive” and the activity change, negative = inhibition ([5]; at 17.2 µM (top of the series)) was 7.31% (inactive) and -26.1% (inactive). The activity, negative = inhibition ([15]; at 17.2 µM (top of the series)) was -0.201% (inactive) and -5.16% (inactive), the Potency [6] was > 20.6 µM (inactive) and the Potency [7] was > 20.6 µM (inactive). The Potency [8] was “inactive” and the outcome [13] was “inactive”.
For `CN(C)CCOC(C)(c1ccccc1)c1ccccn1` (stereo unspecified), the activity change, negative = inhibition [1] was 4.21% (inactive).
With `c1ccc2c(CC3=NCCN3)cccc2c1` the activity change, negative = inhibition [1] was 14% (inactive) and 7.7% (inactive), the Potency [14] was “inactive” and the activity change, negative = inhibition ([5]; at 17.2 µM (top of the series)) was -19.1% (inactive). The activity, negative = inhibition ([15]; at 17.2 µM (top of the series)) was 6.58% (inactive) and 9.6% (inactive), the Potency [8] was “inactive” and the outcome [13] was “inactive”.
In the case of `CC(=O)c1ccc2c(c1)N(CCCN(C)C)c1ccccc1S2`, the activity change, negative = inhibition [1] is reported as 24.3% (inactive), the Potency [14] is reported as 1.58 µM (active) and the activity, negative = inhibition ([15]; at 17.2 µM (top of the series)) is reported as -0.766% (inactive). For the same molecule, the Potency [6] was > 20.6 µM (inactive), the Potency [7] was > 20.6 µM (inactive) and the Potency [8] was “inactive”. The outcome [13] was “inactive”.
With `Cc1cc(N)c2ccccc2[n+]1CCCCCCCCCC[n+]1c(C)cc(N)c2ccccc21` the activity change, negative = inhibition [1] was -20.8% (inactive), the Potency [14] was “inactive and 10 µM (active) and 15.8 µM (active)” and the activity change, negative = inhibition ([5]; at 38 µM (top of the series)) was -78.7% (active). The activity, negative = inhibition ([15]; at 17.2 µM (top of the series)) was -1.05% (inactive), the activity, negative = inhibition ([15]; at 38 µM (top of the series)) was -10.8% (inactive) and the Potency [6] was > 46 µM (inactive) and > 20.6 µM (inactive). The Potency [7] was > 46 µM (inactive) and > 20.6 µM (inactive), the Potency [8] was “inactive” and the outcome [13] was “inactive”.
With `Nc1ccc(S(=O)(=O)Nc2nccs2)cc1` the activity change, negative = inhibition [1] was -3.49% (inactive), the Potency [14] was “inactive” and the Potency [2] was > 92 µM (inactive). The Potency [16] was > 92 µM (inactive), the Potency [3] was > 92 µM (inactive) and the Potency [4] was > 92 µM (inactive). The activity change, negative = inhibition ([5]; at 17.2 µM (top of the series)) was 2.2% (inactive), the Potency [6] was > 20.6 µM (inactive) and the Potency [7] was > 20.6 µM (inactive). The Potency [8] was “inactive”, the activity change, negative = cytotoxicity [17] was -2.29% (inactive) and the Potency [18] was “inactive”. The Potency [19] was “inactive”, the Potency [11] was “inactive” and the outcome [12] was “inactive”. The outcome [13] was “inactive”.
For `CCn1cc(C(=O)O)c(=O)c2cnc(N3CCNCC3)nc21`, the activity change, negative = inhibition [1] was 8.66% (inactive) and 0.464% (inactive), the Potency [14] was “inactive” and the activity change, negative = inhibition ([5]; at 17.2 µM (top of the series)) was -4.81% (inactive). For the same molecule, the activity, negative = inhibition ([15]; at 17.2 µM (top of the series)) was 3.23% (inactive) and 2.72% (inactive), the Potency [8] was “inactive” and the outcome [13] was “inactive”.
